A selection: hits, their analogues and other compounds. The true share with any hit is near 4.1%.
DAX1 inh-1: blocks DAX1 repression of SF-1 activated StAR promoter; HEK293T StAR-luciferase reporter, SF-1/DAX-1 repression relief; inhibition, % at 6.8 µM; 370,000 compounds, 1.1% hits; AID 652010;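 active = inhibition above the mean over all tested compounds plus 3 SD, cut at about 3.6% in these data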;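 note: 0% = DAX-1 cells with DMSO and 100% = cells lacking DAX-1 with DMSO; higher inhibition means more luminescence from relief of DAX-1 repression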
hcDAF12 agonist: H. contortus DAF-12 activation, primary screen | HEK293 hcDAF-12 lit1-tk-luc reporter, luminescence; 0% DMSO, 100% Δ7-dafachronic acid | activation, % at 6.8 µM | 370,000 compounds, 1.4% hits | AID 652067;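 active = activation above the mean of all tested compounds plus 3 SD, cut at about 5.5% in these data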;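 note: 100% = response to 3 µM Δ7-dafachronic acid high control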
ssDAF-12 act: activators of S. stercoralis DAF-12 nuclear receptor. HEK293 ssDAF-12/GRIP1 lit1-tk-luc reporter, luminescence; % of 3 µM dafachronic acid response. activation, % at 6.8 µM. 370,000 compounds, 1% hits. AID 652126;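 active = activation above the mean over all tested compounds plus 3 SD, cut at about 0.9% in these data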;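 note: 0% = DMSO-only wells and 100% = 3 µM delta7-dafachronic acid wells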
DAX1 inh-2: NR0B1 (DAX1) inhibition | P51843 | HEK293 Gal4-DAX1 luciferase reporter, luminescence | inhibition, % at 6.75 µM | 340,000 compounds, 0.99% hits;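 active = inhibition above the mean over all tested compounds plus 3 SD, cut at about 4.2% in these data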;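 note: 0% = DAX1-transfected cells with DMSO and 100% = empty-vector control cells with DMSO; inhibition shows as a rise in luminescence from relieved DAX1 repression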
hgDAF-12 ag: agonists of H. glycines DAF-12 nuclear receptor. AID 687014. 370,000 compounds, 1.8% hits. activation, % at 6.8 µM. HEK293 GAL4-hgDAF12 UAS-luciferase reporter, agonist luminescence; normalized to butyrate control;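 active = activation above a cutoff set at the mean of all screened compounds plus 3 SD, cut at about 10% in these data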;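 note: 0% = DMSO wells and 100% = sodium butyrate wells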
DAX1 conf: NR0B1 (human) inhibition, confirmation. shares compounds with DAX1 inh-1. HEK293T StAR-promoter luciferase reporter, SF-1/DAX-1 repression. inhibition, % at 6.8 µM. 2,400 compounds, 87% hits;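 active = inhibition above the average of every tested compound plus 3 SD, cut at about 3.8% in these data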;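 note: 0% = DAX-1 cells with DMSO and 100% = no DAX-1 control cells with DMSO; active compounds raise luminescence by relieving repression of the StAR reporter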
Target sequence (P51843 whole entry, looked up): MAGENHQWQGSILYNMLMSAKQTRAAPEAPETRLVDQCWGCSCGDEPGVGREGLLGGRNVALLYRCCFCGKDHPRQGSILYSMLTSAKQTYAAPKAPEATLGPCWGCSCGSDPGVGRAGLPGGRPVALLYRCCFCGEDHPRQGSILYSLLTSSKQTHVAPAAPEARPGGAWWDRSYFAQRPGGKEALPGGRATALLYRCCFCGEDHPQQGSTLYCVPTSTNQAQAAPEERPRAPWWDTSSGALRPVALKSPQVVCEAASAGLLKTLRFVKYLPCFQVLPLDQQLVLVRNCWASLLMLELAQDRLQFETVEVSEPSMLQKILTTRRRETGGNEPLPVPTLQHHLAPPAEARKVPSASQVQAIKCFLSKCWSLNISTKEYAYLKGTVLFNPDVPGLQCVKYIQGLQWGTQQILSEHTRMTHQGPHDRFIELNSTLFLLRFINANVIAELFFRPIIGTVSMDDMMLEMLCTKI
SF1 mutant ctr: counter-screen for DAX1 inhibitors: nonselective inhibitors with SF-1 AF2 mutant | shares compounds with DAX1 inh-1 | HEK293 StAR-luciferase, luminescence | inhibition, % at 6.8 µM | 2,400 compounds, 78% hits | AID 652136;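 active = inhibition above the mean of all tested compounds plus 3 SD, cut at about 3% in these data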;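 note: 0% = DAX-1 transfected cells with DMSO and 100% = cells without DAX-1 with DMSO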
LXRb hcDAF ctr: counter-screen for hcDAF-12 agonists: agonists of human LXR-beta | activation, % at 6.8 µM | shares compounds with hcDAF12 agonist | 3,400 tested, under 10 active | HEK293 Gal4-LXR tk-luc reporter, luminescence, 24 h; normalized: DMSO 0%, positive control 100%;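 active = mean percent activation of the reporter above a cutoff set as the average over tested compounds plus their standard deviation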
hcDAF12 ag: confirmation of H. contortus DAF-12 agonists. 3,400 compounds, 61% hits. activation, % at 6.8 µM. HEK293 hcDAF-12 lit1-tk-luc reporter, luminescence; % of Δ7-dafachronic acid response. shares compounds with hcDAF12 agonist;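 active = mean activation across triplicate tests above the threshold derived from the earlier primary screen, cut at about 5.5% in these data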;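 note: 0% = DMSO only wells and 100% = 3 µM Δ7-dafachronic acid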
Active calls of the source: *; . = not tested or not shown.

SMILES	DAX1 inh-1	hcDAF12 agonist	ssDAF-12 act	DAX1 inh-2	hgDAF-12 ag	DAX1 conf	SF1 mutant ctr	LXRb hcDAF ctr	hcDAF12 ag
COc1ccc(Cn2cc(CN3CC=CS3(=O)=O)nn2)cc1	0	-1	-1	.	4	.	.	.	.
Cc1cc(/C=N/NC(N)=S)c(C)n1-c1ccc(Cl)c(Cl)c1	-2	-3	-1	-3	0	.	.	.	.
COc1cc(-c2coc3c(C(=O)NC4CCCCC4)cccc23)ccc1O	-3	-2	-2	.	-1	.	.	.	.
C/C(=N\NC(=O)c1ccccc1O)c1ccc(NC(=O)c2ccccc2)cc1	6.0*	7.4*	0	0	12*	3	2	0	2
Cc1ccc(C(=O)N=c2sccn2C)cc1C	10*	14*	1.6*	1	12*	11*	7.2*	1	11*
COc1ccc(C2CC(=O)C(c3ccc(Cl)cc3)=CN2Cc2ccccc2)cc1 (configuration not stated)	-1	-2	-1	.	3	.	.	.	.
CC(=O)c1c(C)[nH]c(C(=O)Nc2cccc(C)n2)c1C	12*	6.9*	0	0	12*	11*	4.7*	1	3
COc1cc(/C=N/N=C(/N)c2nonc2N)cc(Br)c1OCc1ccccc1C	-1	-3	-1	1	4	.	.	.	.
CCc1ccc(NC(=O)c2cnn3ccccc23)cc1	5.5*	12*	1	-4	5	6.1*	1	2	19*
Cc1cccc(CCNC(=O)c2cccc(N3CCCC3=O)c2)c1	7.3*	7.4*	0	1	11*	9.5*	4.0*	1	7.2*
CCOC(=O)N1CCN(C(=O)CCC(=O)N2CCOc3ccc(C)cc32)CC1	0	-1	-1	0	1	.	.	.	.
Cc1ccccc1CN1CCCCC(NC(=O)Nc2cccc(F)c2)C1=O (configuration not stated)	-2	-5	-1	.	-2	.	.	.	.
O=c1c2ccc(Cl)cc2nc(-c2ccc([N+](=O)[O-])cc2)n1O	-1	-1	-1	1	-2	.	.	.	.
Clc1ccccc1/C=N/NC1=Nc2cccc3cccc1c23	4.6*	16*	2.8*	4.3*	18*	18*	8.0*	1	15*
COc1ccc2oc(C(=O)NCC3CCCO3)c(C)c2c1 (configuration not stated)	6.5*	12*	1	1	6	5.1*	2	1	6.5*
Cc1c(OCC(=O)N[C@@H](Cc2ccccc2)C(=O)O)ccc2c3c(c(=O)oc12)CCC3	0	-2	-1	2	0	.	.	.	.
Clc1ccc(-c2cn3c(n2)-c2ccccc2C3)cc1Cl	5.9*	17*	2.0*	2	20*	9.2*	6.4*	2	15*
Nc1ccccc1-n1nc2ccc3ccccc3c2n1	9.6*	18*	3.1*	4.6*	20*	15*	8.5*	3	23*
Cc1cc(-c2nc3ccccc3s2)ccc1N	6.7*	15*	3.1*	-3	12*	10*	3.1*	2	21*
Oc1csc(Cc2nc(-c3ccc(-c4ccccc4)cc3)cs2)n1	2	4	0	0	2	.	.	.	.
O=C(NCCSc1ccccc1)c1ccc(Br)cc1	4.7*	7.4*	0	1	13*	15*	7.7*	2	5.9*
CCc1ccc(-c2cc(C(=O)Nn3cnnc3)c3ccccc3n2)cc1	6.0*	11*	1	-5	6	11*	4.2*	1	11*
N/C(=N\OC(=O)/C=C/c1ccccc1Cl)c1ccccn1	6.2*	7.0*	0	-3	8	18*	6.1*	2	8.5*
CCOC(=O)c1c(SCC(=O)Nc2nccs2)nc(C)c(C)c1C	6.6*	11*	0	0	5	4.1*	2	0	2
COc1ccc(NC(=O)c2cc3ccccn3n2)cc1	7.9*	9.2*	0	1	9	15*	5.8*	1	5.8*
SMILES	DAX1 inh-1	hcDAF12 agonist	ssDAF-12 act	DAX1 inh-2	hgDAF-12 ag	DAX1 conf	SF1 mutant ctr	LXRb hcDAF ctr	hcDAF12 ag
O=C(Nc1ccc(Cl)cc1)C1CCCN1S(=O)(=O)c1cccc2cccnc12 (configuration not stated)	-2	-3	-2	.	-1	.	.	.	.
O=C(c1cc(F)ccc1F)N1CCC(Oc2cccnc2)CC1	-1	-2	-1	.	-1	.	.	.	.
Cc1ccsc1C(=O)N/N=C/c1ccc2c(c1)OCO2	7.7*	9.1*	1	0	15*	15*	9.4*	2	6.6*
O=C(C1CCCN(S(=O)(=O)c2ccccc2[N+](=O)[O-])C1)N1CCN(Cc2ccccc2)CC1 (configuration not stated)	-1	-3	-2	.	0	.	.	.	.
CCCC(C)NC(=O)Cc1ccccc1[N+](=O)[O-] (configuration not stated)	1	7.3*	1.1*	1	3	.	.	0	5.9*
COc1ccc(N=Nc2cc(C)ccc2O)cc1	5.0*	7.1*	0	1	25*	15*	6.2*	2	7.3*
C#CCNC(=O)C[C@H]1C[C@@]2(C(=O)OC)C(=C[C@H](C(C)C)O[C@@H]2C2CC2)N(Cc2ccc(Cl)cc2Cl)C1=O	-1	1	-1	.	3	.	.	.	.
CSCCC(N=C(NS(=O)(=O)c1ccc(Br)cc1)c1ccccc1)C(=O)O (configuration not stated)	1	-1	-1	-1	4	.	.	.	.
COc1cccc2c1C(=O)c1c(O)c3c(c(O)c1C2=O)C[C@@](O)(C(=O)CO)C[C@@H]3OC1CC(N)C(O)C(C)O1 (some centres not stated)	-6	11*	7.3*	-2	-4	.	.	2	5
O=C(Nc1cccc(Cl)c1)NN(c1ccccc1)C1CCS(=O)(=O)C1 (configuration not stated)	0	-1	-2	.	7	.	.	.	.
O=C(O)c1cc(N/N=C/c2ccncc2)ccc1Cl	1	0	-1	-3	1	.	.	.	.
COc1ccc(CC(=O)N2CCN(C(=O)c3ccc4nc(C)n(C5CCCC5)c4c3)CC2)cc1	0	-2	-2	.	0	.	.	.	.
COc1ccc(-n2c(COc3ccc(Cl)cc3)nnc2SCC(=O)Nc2ccc3c(c2)OCO3)cc1	0	-3	-2	.	4	.	.	.	.
COc1ccc(C2NC(=S)NC3=C2CCCC3=C2SCCS2)cc1 (configuration not stated)	88*	7.9*	0	5.0*	50*	13*	2	0	2

Source: PubChem
